{
  "source": "PubChem BioAssay (NCATS)",
  "note": "Where “and” joins values, the source holds several entries; their conditions need not be identical. Identical values can stand only once. Unmarked numbers belong to inactive results. The call rests on the fitted dose curve; in most records, active means well fitted activation curve with a large enough effect; inconclusive means small, poorly fitted or top-dose-only effect; inactive means flat fitted curve, though single readings scatter.",
  "data": [
    {"target": "Peroxisome proliferator-activated receptor alpha (Homo sapiens) (UniProt Q07869)", "sequence (Q07869 whole entry, looked up)": "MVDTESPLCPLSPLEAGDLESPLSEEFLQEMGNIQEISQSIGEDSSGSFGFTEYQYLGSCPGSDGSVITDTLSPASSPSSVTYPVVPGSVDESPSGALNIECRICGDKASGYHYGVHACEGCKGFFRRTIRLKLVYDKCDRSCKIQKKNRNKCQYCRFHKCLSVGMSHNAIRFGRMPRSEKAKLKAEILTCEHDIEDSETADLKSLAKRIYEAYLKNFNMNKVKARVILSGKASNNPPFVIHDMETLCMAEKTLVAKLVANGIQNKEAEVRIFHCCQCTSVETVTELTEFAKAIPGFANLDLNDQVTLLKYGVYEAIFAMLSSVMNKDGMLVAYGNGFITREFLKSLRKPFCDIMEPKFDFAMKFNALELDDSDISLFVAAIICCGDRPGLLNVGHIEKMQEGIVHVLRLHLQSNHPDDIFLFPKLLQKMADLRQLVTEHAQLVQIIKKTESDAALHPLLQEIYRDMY", "experiment": "qHTS assay for small molecule agonists of the peroxisome proliferator-activated receptor alpha (PPARalpha) signaling pathway (AID 651778); further: % of control where 0% means no effect", "conditions": "PathHunter PPARalpha complementation, chemiluminescence, 6 h; stronger effect = higher value", "text": "National Center for Advancing Translational Sciences [NCATS]\nNIH Chemical Genomics Center [NCGC]\nU.S. Environmental Protection Agency [EPA]\nNational Institutes of Environmental Health Sciences [NIEHS]\nNational Toxicology Program [NTP]\nThe Peroxisome proliferator-activated receptors (PPARs) are lipid-activated transcription factors of the nuclear receptor superfamily with three distinct subtypes (alpha, garmma and beta/delta). All these subtypes heterodimerize with retinoid X receptor and have different physiological functions. PPARalpha is highly expressed in tissues with high rates of mitochondrial fatty acid oxidation, such as liver, heart, muscle, kidney and cells of the arterial wall. PPARalpha is a major regulator of lipid metabolism and energy homeostasis.\nA cell based assay was used to identify activators of PPARalpha. The assay detects binding of a ligand to PPARalpha leading to its activation, translocation and complementation thus forming a functional enzyme capable of hydrolyzing the substrate molecule and generating chemiluminescent signal.\n2,000 cells in 6 uL/well were dispensed into white wall/solid bottom 1536-well plates using a Multidrop Combi (Thermo Scientific) dispenser. After incubation 37 C and 5% CO2 overnight, 23 nL compound or DMSO only were transferred by a pin tool. The plates were incubated for 6 hr at 37 C and 5% CO2. 3 ul PathHunter detection reagent (Discoverx) was then added to each well and following 60 min incubation at room temperature, chemiluminescence was quantified on a ViewLux CCD-based plate reader.", "values": [
      {"smiles": "Cc1ccccc1[N+](=O)[O-]", "max response": "2.03%"},
      {"smiles": "O=P(OCCCl)(OCCCl)OCCCl", "max response": "-2.47%"},
      {"smiles": "CN(C)C(=O)Cl", "max response": "-4.05%"},
      {"smiles": "Cc1cccc(N)c1C", "max response": "-1.4%"},
      {"smiles": "Oc1ccc(Cl)c(Cl)c1Cl", "max response": "0.378%"},
      {"smiles": "CCN(CC)CCO", "max response": "-3.44%"},
      {"smiles": "c1ccc2c(c1)CCNC2", "max response": "5.32%"},
      {"smiles": "Cc1coc2c1CCC(C)C2", "note": "(stereo not given)", "max response": "9.95%"},
      {"smiles": "CC(C)(C)c1ccccc1O", "max response": "-7.23% and -1.41%"},
      {"smiles": "CC(C)OC(=O)Cc1ccccc1", "max response": "0.38%"},
      {"smiles": "Clc1cc(Cl)c(Cl)c(Cl)c1", "max response": "-0.217%"},
      {"smiles": "ClCc1ccccc1", "max response": "3.28%"},
      {"smiles": "Clc1ccc(C(c2ccccc2Cl)C(Cl)(Cl)Cl)cc1", "note": "(stereo not given)", "max response": "3.12%"},
      {"smiles": "CCCBr", "max response": "-0.188%"},
      {"smiles": "Cc1cc(Cl)ccc1O", "max response": "-3.66%"},
      {"smiles": "CCCCNC(=O)n1c(NC(=O)OC)nc2ccccc21", "max response": "0.197% and 0.6%"},
      {"smiles": "O=[N+]([O-])c1ccccc1-c1ccccc1", "max response": "-6.56%"},
      {"smiles": "CCCCOC(=O)c1ccccc1N", "max response": "-4.62%"},
      {"smiles": "C=CCc1cc(OC)c2c(c1)OCO2", "max response": "5.39%"},
      {"smiles": "Oc1cccc(Cl)c1", "max response": "16.7%"},
      {"smiles": "CCC(Cl)[N+](=O)[O-]", "note": "(stereo not given)", "max response": "11.6%"},
      {"smiles": "CN=C=O", "max response": "1.15%"},
      {"smiles": "O=[N+]([O-])c1cc(Cl)c(Cl)cc1Cl", "max response": "-8.71%"},
      {"smiles": "C=CCOCC1CO1", "note": "(stereo not given)", "max response": "11.4%"},
      {"smiles": "Cc1cc(-c2ccc(N)c(C)c2)ccc1N", "max response": "-2.87% and -0.886% and -6.11%"},
      {"smiles": "O=[N+]([O-])c1ccc(O)c([N+](=O)[O-])c1", "max response": "-7.09%"},
      {"smiles": "C=C(Cl)CCl", "max response": "-4.17%"},
      {"smiles": "CC(C)Br", "max response": "-8.27%"},
      {"smiles": "O=[N+]([O-])c1cccc2c([N+](=O)[O-])cccc12", "max response": "-0.14%"},
      {"smiles": "Nc1ccc(-c2ccc(N)cc2)cc1", "max response": "-0.279%"},
      {"smiles": "ClCC(Cl)Cl", "max response": "4.99%"},
      {"smiles": "O=C(Cl)OCc1ccccc1", "max response": "0.201%"},
      {"smiles": "Brc1ccc(Oc2ccc(Br)cc2Br)c(Br)c1", "max response": "6.57%"},
      {"smiles": "Cc1ccc(N)c(C)c1", "max response": "-4.17%"},
      {"smiles": "O=C(O)c1cc(Cl)ccc1Cl", "max response": "5.32%"},
      {"smiles": "c1ccc(N=NNc2ccccc2)cc1", "max response": "-1.28% and 2.45%"},
      {"smiles": "O=[N+]([O-])/C=C/c1ccccc1", "max response": "-1.42%"},
      {"smiles": "CC(C)CON=O", "max response": "-1.42%"},
      {"smiles": "COC(C)(C)C", "max response": "-1.3%"},
      {"smiles": "CC(=O)CCC(C)=O", "max response": "-3.42%"}
    ]}
  ]
}
